# Screening results from PubChem BioAssay.
# D1 antagonist = Antagonist of Human D 1 Dopamine Receptor: qHTS; HEK293 TREx D1 cells, calcium flux, dopamine EC80; hits give low values; D(1A) dopamine receptor (Homo sapiens), P21728; hit rate 3.2% among 360,000; AID 504652, 2011; activity change, negative = inhibition, % at 10 µM; in the data active = activity change below about -30%; also: % is scaled to controls: 0 for no effect and ±100 for the full control effect
#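 Compound effects on dopamine-evoked calcium signalling were measured in tetracycline-induced HEK293 Trex D1 cells. Dopamine at EC80 followed a 180 s compound pre-read, and fluorescence was tracked kinetically for 180 s more.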
# D1 ag = Allosteric Agonists of the Human D1 Dopamine Receptor: qHTS; D(1A) dopamine receptor (Homo sapiens), P21728; AID 504660, 2011; hit rate 1% among 360,000; HEK293 T-REx D1 cells, calcium flux, agonist mode; activation, % at 2 µM; in the data active = activation above about 30%; also: 0% is about no effect
#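 Tetracycline-induced HEK293 TREx D1 cells, force-coupled to calcium signalling, were dye-loaded with a no-wash calcium kit. Compound was pin-added after a 10 s baseline. Fluorescence was read kinetically at 1 cycle/s for 180 s, with calcium rises flagged as agonism.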
# D3 ag = qHTS of D3 Dopamine Receptor Agonist: qHTS | D3R DiscoveRx beta-arrestin cells, luminescence, 90 min | max activation, % | hit rate 0.58% among 410,000; in the data active = max activation above about 30%; also: 0% is about no effect
# Target sequence (P35462 whole entry, looked up): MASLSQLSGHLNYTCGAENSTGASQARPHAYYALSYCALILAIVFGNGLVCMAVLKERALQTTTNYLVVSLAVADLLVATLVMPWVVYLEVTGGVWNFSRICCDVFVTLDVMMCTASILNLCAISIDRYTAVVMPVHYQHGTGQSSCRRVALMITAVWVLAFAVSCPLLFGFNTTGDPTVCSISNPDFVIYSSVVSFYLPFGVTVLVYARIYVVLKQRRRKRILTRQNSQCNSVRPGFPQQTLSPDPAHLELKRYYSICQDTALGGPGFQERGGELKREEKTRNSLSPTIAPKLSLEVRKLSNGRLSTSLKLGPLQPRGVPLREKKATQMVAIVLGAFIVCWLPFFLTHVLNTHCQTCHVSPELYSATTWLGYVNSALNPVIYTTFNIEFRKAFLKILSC
#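 Cells at 1500/well, incubated overnight, then treated with pinned compounds (dopamine as control) for 90 min at 37 degrees C. DiscoveRx reagent added for 30 - 60 minutes at room temperature; luminescence read.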
# D3 antag = qHTS of D3 Dopamine Receptor Antagonist: qHTS | D(3) dopamine receptor (Homo sapiens), P35462 | D3R cells, DiscoveRx beta-arrestin luminescence, antagonist mode; hits give low values | max response, negative = inhibition, % | hit rate 2.5% among 360,000 | AID 652054, 2013; in the data active = max response below about -50%; inconclusive = no clear call, values can overlap the other calls; also: % is scaled to controls: 0 for no effect and ±100 for the full control effect
#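 Cells plated overnight at 1500 cells/well, then exposed to library compounds with dopamine controls for 90 minutes at 37 degrees C. DiscoveRx reagent added for 30–60 minutes at room temperature; luminescence read, quantitative HTS format.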
# D1 potentiator = Potentiators of Human D1 Dopamine Receptor: qHTS; potentiation, % at 10 µM; AID 504651, 2011; D(1A) dopamine receptor (Homo sapiens), P21728; HEK293 TREx D1 cells, calcium flux, dopamine EC20 potentiation; hit rate 0.036% among 360,000; in the data active = potentiation above about 30%; also: 0% is about no effect
# * = called active by the depositor; ? = inconclusive; nt = not tested or not shown; ! = a repeat was not active. Rows were chosen to be rich in hits. Some 6% of all compounds tested hit in one or more screens of this group.
SMILES,D1 antagonist,D1 ag,D3 ag,D3 antag,D1 potentiator
COc1ccc(Cl)cc1NC(=O)CN1CCCCCC1,8,2,-17,?,4
COc1ccc(N(C(=O)COc2c(C)cccc2C)S(=O)(=O)c2ccc(Cl)cc2)cc1,-13,5,-22,nt,0
COc1ccccc1NC(=S)N(Cc1ccccc1)Cc1cccs1,-54*,12,1,-13,-2
Cc1c(N)nc(C(CC(N)=O)NCC(N)C(N)=O)nc1C(=O)NC(C(=O)NC(C)C(O)C(C)C(=O)NC(C(=O)NCCc1nc(-c2nc(C(=O)NCCCN[C@@H](C)c3ccccc3)cs2)cs1)C(C)O)C(O[C@@H]1O[C@@H](CO)[C@@H](O)[C@H](O)[C@@H]1O[C@H]1O[C@H](CO)[C@@H](O)[C@H](OC(N)=O)[C@@H]1O)c1cnc[nH]1 (some centres undefined),nt,nt,6,nt,nt
CCOC(=O)c1cc(S(=O)(=O)NCc2ccc(F)cc2)[nH]n1,-21,3,-14,nt,-2
CC(C)C(NS(=O)(=O)c1ccc2c(c1)oc(=O)n2C)C(=O)N1CCN(c2cccc(Cl)c2)CC1 (centres undefined),5,3,-6,nt,-1
C[C@@]12C(=O)OC(=O)[C@]1(C)C1CCC2O1,-2,-3,-68,-87*,-7
CN(Cc1ccc(Cl)cc1Cl)C(=O)c1cccc(S(=O)(=O)NCc2ccccc2)c1,nt,nt,-3,-26,nt
OC[C@@H]1CN(CCN2CCOCC2)C[C@H](n2cnc3c(NC4CC4)ncnc32)O1,nt,nt,-7,0,nt
Cc1ccc(S(=O)(=O)Nc2cc(-c3ccccc3)nn2C)cc1,9,1,-1,0,-2
CSc1ccc(Nc2nn(-c3ccc(OC(F)(F)F)cc3)nc2C(C)=O)cc1,-20,-1,12,nt,0
CO[C@H]1C=CO[C@@]2(C)Oc3c(C)c(O)c4c(O)c(c(C=NN5CCN(C)CC5)c(O)c4c3C2=O)NC(=O)C(C)=CC=C[C@H](C)[C@H](O)[C@@H](C)[C@@H](O)[C@@H](C)[C@H](OC(C)=O)[C@@H]1C,-13,7,-39,-76*,1
CC(NC(=O)C(=O)Nc1c2c(nn1-c1ccc(F)cc1)CSC2)c1ccccc1 (centres undefined),nt,12,4,nt,0
N=c1n(CC(=O)c2cccs2)c2ccccc2n1Cc1ccccc1,-22,47*,6,8,-10
CCOc1ccc(NC(=O)CC2C(=O)N(c3ccccc3)C(=O)N2Cc2ccco2)cc1 (centres undefined),-42*,-2,2,-19,-4
CCN1/C(=C(\O)c2ccccc2)C(=O)c2ccccc2S1(=O)=O,13,1,-5,-56*,-2
O=C(COC(=O)c1ccccc1SCC(=O)N1CCCC1)Nc1ccccc1,-25,9,0,-12,-2
O=C[C@H](O)[C@@H](O)[C@H](O[C@H]1O[C@H](CO)[C@@H](O[C@H]2O[C@H](CO)[C@@H](O)[C@H](O)[C@H]2O)[C@H](O)[C@H]1O)[C@H](O)CO,nt,nt,9,nt,nt
COc1ccc(C(=O)Nc2ccccc2N2CCOCC2)cc1[N+](=O)[O-],-32*,1,3,-5,0
CCOC(=O)c1cnc2ccc(C(=O)OC)cc2c1Nc1ccccc1CC,0,4,-4,nt,-1
CO[C@@]1(NC(=O)CSC[C@@H](N)C(=O)O)C(=O)N2C(C(=O)O)=C(CSc3nnnn3C)CS[C@@H]21,nt,nt,-26,nt,nt
Cc1ccc([N+](=O)[O-])cc1S(=O)(=O)Nc1cccc(-c2ccc(N3CCOCC3)nn2)c1,-3,3,6,-2,-2
CCOc1ccc(CCNC(=O)Cn2ncn3c(cc4ccccc43)c2=O)cc1OCC,0,0,2,nt,-4
O=c1c2cc(Br)ccc2nc(-c2ccc(Cl)cc2)n1O,4,107*,5,12,-6
Cc1cc(C)cc(NC(=O)c2cc(S(=O)(=O)N3CCCC3)ccc2F)c1,-13,-2,7,nt,2
SMILES,D1 antagonist,D1 ag,D3 ag,D3 antag,D1 potentiator
CCc1ccc(-c2cc(C)no2)cc1S(=O)(=O)Nc1ccc(Cl)cc1,-7,3,2,nt,-5
COc1ccc(C2=NOC(C(=O)NCC(C)C)C2)cc1 (centres undefined),-19,3,-2,-90*,3
CN1CCN(S(=O)(=O)c2cccc(C(=O)Nc3nc(-c4ccccc4)cs3)c2)CC1,-32*,15,-5,?,-5
Cc1ccccc1Cn1cc(CCC(=O)NCc2cccc(Br)c2)c2ccccc21,-13,18,-6,nt,-3
COCCCNC(=S)N1CCCN(c2nc3c(C)c(C)ccc3cc2C#N)CC1,-42*,-1,1,-9,-3
CCCc1sc(N)nc1-c1ccc(C)cc1,-60*,4,9,0,-4
CN1CCN(C2(CNC(=O)c3ccc([N+](=O)[O-])cc3)CCCCC2)CC1,-21,16,-1,nt,-2
O=C(Nc1ccc(F)c(Cl)c1)N1CCC(CN2CCc3ccccc3C2)CC1,-14,5,-20,nt,-4
COc1ccc(OCCSc2nc(C)c(Cc3ccccc3)c(=O)[nH]2)cc1,-39*!,28,-4,-5,-1
CC(C(=O)Nc1ncc([N+](=O)[O-])s1)N1C(=O)c2ccccc2S1(=O)=O (centres undefined),-35*,4,0,10,-4
CCOc1ccc(S(=O)(=O)N2CCN(CC)CC2)cc1NC(=O)c1ccccc1F,-2,1,2,-11,-4
CCN(CC)c1ccc(NC(=O)c2cccn2-c2nnc(N3CCCCC3)s2)c(C)c1,-12,20,-3,nt,-1
O=C(O)c1ccc(-c2ccc(/C=c3/sc4nc5ccccc5n4c3=O)o2)cc1Cl,-20,48*,-7,0,-5
Cc1ccccc1N1CCN(CCc2nnc3n2CCCC3)CC1,nt,nt,35*,nt,nt
Cc1cc(C(=O)N/N=C/c2cc([N+](=O)[O-])ccc2O)c2ccccc2n1,7,1,-10,-65*,-1
Cc1cccc(-c2noc(CN(C(=O)c3ccc(C)c(C)c3)C(C)C)n2)c1,4,14,-6,nt,-4
CSc1ccc(OC2(C)CCN(Cc3ccccc3)C2)cc1 (centres undefined),nt,nt,-10,-73*,nt
Cc1cc(C)c(OCCOCCN2CCCC2)c(C)c1,nt,nt,-10,1,nt
Clc1ccc2c(NCc3ccccc3)ccnc2c1,-38*,21,5,26,-5
Cc1ccc(SCc2ccc(C(=O)Nc3cccc([N+](=O)[O-])c3)cc2)cc1,-51*,6,2,13,-3
Cc1ccc(C(CC(=O)c2ccc(Cl)cc2)C(=O)O)cc1 (centres undefined),13,2,19,13,-3
COC(=O)[C@@]1(Cc2ccc(F)cc2)[C@H]2c3cc(C(=O)N(C)C)n(CCF)c3C[C@H]2CN1C(=O)c1ccccc1,nt,nt,3,0,nt
C/C(=N/NC(=O)Cc1cccn1C)c1ccccc1,-5,2,4,12,-8
CC(C)Oc1ccc(CNC(=O)c2ccc(CS(=O)Cc3ccccc3Cl)o2)cc1 (centres undefined),4,20,-8,nt,-6
